Screening data (PubChem BioAssay)
FAS TE block: blocks the thioesterase domain of human fatty acid synthase | inhibition, % at 15 µM | P49327 | recombinant FAS-TE, OMFH fluorogenic substrate, fluorescence endpoint | AID 602261 | 360,000 tested, 0.67% active;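 active = compounds whose normalised, plate-corrected inhibition of enzyme fluorescence in the single-dose primary screen is 50% or more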;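 also: 0% = DMSO with enzyme and 100% = substrate without enzyme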
MIN6 prolif: induces beta-cell replication in MIN6 cells | proliferation, % at 10 µM | MIN6 cells proliferation, ATPlite luminescence, 48 h; cells starved in 0.2% serum; 100% = growth in 10% serum | 330,000 tested, 0.29% active | AID 2380;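 active = compounds whose signal lies at least 3.5 SD above the mean of all wells on their plate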;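 also: 0% = DMSO-treated cells in low-serum medium and 100% = 10% serum control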
pCIP destab: compounds decreasing mouse p/CIP protein stability; Q05BA5; F442A p/CIP-EGFP cells, EGFP fluorescence, 16 h; decrease of EGFP signal, % at 10 µM; 290,000 tested, 0.01% active;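 active = EGFP signal decrease of at least 30% at 10 µM or well 3 SD below plate mean, unless failing retest; inactive = the rest, including hits failing retest or dose response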
NR3A LBD binder: modulates the human NR3A ligand-binding domain; 340,000 tested, 2.5% active; NR3A LBD differential scanning fluorimetry, Tm shift; 0% = protein alone, 100% = glycine-bound protein; Tm shift relative to glycine control, % at 25 µM;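 active = melting temperature shift of at least 10% of the positive control shift, at one fixed dose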
MPTP block: blocks calcium-induced mitochondrial swelling; isolated mouse mitochondria, Ca2+ swelling absorbance, 30 min; inhibition, % at 10 µM; 360,000 tested, 1.4% active; AID 602449;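 active = inhibition of 50% or more, scaled per plate between neutral and stimulator controls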;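 also: 0% = DMSO wells given calcium and 100% = 1 mM EGTA wells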
Starred values were filed as active, the others as inactive; x = not tested or not shown. An excerpt weighted towards active compounds, which were near 4.1% of everything screened.

SMILES	FAS TE block	MIN6 prolif	pCIP destab	NR3A LBD binder	MPTP block
O=C(CSc1nc2ccccc2c(=O)n1CCCN1CCOCC1)Nc1cccc(S(=O)(=O)N2CCCCCC2)c1	7.7	0.0	-7.1	-2.9	1.8
COc1ccc(N2CCOCC2)c(NC(=O)c2ccc(Br)o2)c1	14.9	2.8	-3.0	12.6*	-0.8
CCSC1=N/C(=C\c2cccc(F)c2)C(=O)S1	-11.8	-1.3	-1.9	15.4*	0.5
COc1ccccc1[C@@H]1C(c2cccc(C)c2)=NN(c2ccccc2)[C@H]1C(=O)N1CCOC1=O	74.3*	-6.6	-24.6	-3.8	1.7
CCc1nc2ccc(C(=O)NCCOc3ccc(OC)cc3)cn2c1N(CC)CCOC	-3.9	x	x	x	0.2
COc1ccc(C(=O)Nc2ccc3c(c2)OCCO3)cc1Br	4.8	-3.6	-2.7	5.2	0.4
COc1cc(/C=C2\Oc3cc(O)ccc3C2=O)ccc1O	-8.5	-2.7	-104.4	-3.1	4.3
O=C(Cn1cnc([N+](=O)[O-])c1)Nc1cc(Oc2ccc(Cl)cc2Cl)cc([N+](=O)[O-])c1	27.1	-5.5	-12.9	12.4*	5.3
COC(=O)c1cc(S(=O)(=O)N2CCN(Cc3ccccc3)CC2)c[nH]1	-4.4	-0.3	-6.2	-2.6	-0.8
Cc1cc(-c2ccccc2)nc(N/N=C/c2ccc(O)cc2)n1	-6.0	-3.7	x	7.4	-1.9
N#Cc1c(NC(=O)CSc2ncn[nH]2)sc2c1CCCCC2	-154.7	-4.0	-5.8	-9.8	5.7
O=C(N/N=C/c1ccc2c(c1)OCO2)c1cc(-c2ccc(F)cc2)nc2ccccc12	9.1	0.2	-9.2	25.0*	7.4
Cc1cc(Cl)c(S(=O)(=O)N2CCN(c3ccc(F)cc3)CC2)cc1OCC(N)=O	11.6	-0.8	1.0	2.1	-2.2
Cc1ccc(S(=O)(=O)NC(=O)NC(C)Cc2ccccc2)cc1 (stereo unspecified)	-6.2	7.0	3.6	-0.6	-3.2
Cc1ccc(NC(=O)c2ccc(CNS(=O)(=O)c3cccc(C(F)(F)F)c3)cc2)cc1	-5.2	1.0	-8.4	11.3*	0.1
O=C(c1cc2nc(-c3ccccc3)cc(-c3ccccc3)n2n1)N1CCN(C(=O)c2ccco2)CC1	6.8	-2.8	-0.9	0.1	-4.3
COc1ccc(NC(=O)c2cc(-c3ccccc3)nc3c2c(C)nn3-c2ccccc2)c(OC)c1	27.3	-2.5	2.1	13.1*	3.0
CC1(C(=O)Nc2ccc3c(c2)OCCO3)CCN1C(=O)c1cccc(F)c1 (stereo unspecified)	-3.9	x	x	x	-0.5
Nc1ccc(-c2nc3c(Cl)cc(N)cc3[nH]2)cc1	-4.1	-1.0	5.5	10.5*	-0.2
Cc1ccc(S(=O)(=O)N(C)c2ccc(C(=O)NCC(c3ccco3)N3CCCC3)cc2)cc1 (stereo unspecified)	-3.9	x	x	x	0.4
COc1ccc(C(c2nnnn2-c2c(C)cccc2C)N2CCN(C/C=C/c3ccccc3)CC2)cc1 (stereo unspecified)	11.8	x	x	x	-1.9
Cc1ccc(-c2csc(NC(=S)NC(=O)/C=C/c3ccco3)n2)cc1	22.5	-4.1	4.9	17.4*	3.5
CCCC(Oc1ccc(Br)cc1)c1nc2c3cc(OC)c(OC)cc3nc(=S)n2[nH]1 (stereo unspecified)	29.4	-6.0	-5.4	16.1*	5.4
COc1ccc(CCN(Cc2nc(-c3ccccc3)no2)Cc2nc(-c3ccccc3)no2)cc1OC	24.0	-2.2	-4.4	16.0*	0.9
Cn1ccc(CC(=O)N2CCC(N3CCC(C(=O)N4CCCC4)CC3)CC2)c1	-3.6	-3.5	-0.9	-0.4	0.5
SMILES	FAS TE block	MIN6 prolif	pCIP destab	NR3A LBD binder	MPTP block
CN(C)c1ccc(NC(=O)c2cn(-c3ccccc3)nc2-c2cccs2)cc1	19.7	-3.5	0.5	2.0	1.2
COCCn1c(=NC(=O)c2cc(-c3cccs3)nc3ccccc23)sc2cc(S(N)(=O)=O)ccc21	17.9	-2.4	-18.9	28.2*	-1.5
CCN(CC)c1ccc(/C=N/NS(=O)(=O)c2ccc(C)c([N+](=O)[O-])c2)cc1	35.7	0.0	-8.9	6.7	1.9
O=C(O)CC1(O)C(=O)N(Cc2ccccc2)c2ccccc21 (stereo unspecified)	-7.1	-0.3	-3.9	-1.9	-1.3
O=C(COC(=O)CCC1CCCC1)Nc1nc2c(F)c(F)c(F)cc2s1	15.2	-3.8	-0.7	21.9*	13.7
Cn1ncc([N+](=O)[O-])c1C(=O)n1nnc2ccccc21	7.0	x	-0.6	-0.4	-0.8
Cc1ccc(-n2nc3ccc(NC(=O)/C=C/c4ccco4)cc3n2)cc1	14.2	-5.7	5.4	23.8*	5.0
COc1ccc(NC(=O)c2ccc(N3C(=O)C4CC=C(Cl)CC4C3=O)cc2)cc1 (stereo unspecified)	3.3	-3.0	-4.3	18.4*	0.5
CCOCCCNc1ncnc2c1[nH]c1ccccc12	-6.0	-5.4	-5.0	0.2	-1.2
O=C(Nc1cccc(Cl)c1)c1ccc(S(=O)(=O)NCC2CCCO2)cc1 (stereo unspecified)	1.3	-1.3	-6.2	21.1*	-0.4
